{"source": "PubChem BioAssay AID624496", "about": "(National Center for Advancing Translational Sciences (NCATS), 2012)", "note": "Inconclusive results are not listed. Activity calls are given as the source filed them. Calls follow the shape of the dose curve; as a rule, active = well fitted inhibition curve with a large enough effect; inconclusive = small, poorly fitted or top-dose-only effect, or another doubt; inactive = no such curve, though single readings can be large or run the other way."}
{"target": "D(2) dopamine receptor (Homo sapiens) (UniProt P14416)", "sequence (P14416 whole entry, looked up)": "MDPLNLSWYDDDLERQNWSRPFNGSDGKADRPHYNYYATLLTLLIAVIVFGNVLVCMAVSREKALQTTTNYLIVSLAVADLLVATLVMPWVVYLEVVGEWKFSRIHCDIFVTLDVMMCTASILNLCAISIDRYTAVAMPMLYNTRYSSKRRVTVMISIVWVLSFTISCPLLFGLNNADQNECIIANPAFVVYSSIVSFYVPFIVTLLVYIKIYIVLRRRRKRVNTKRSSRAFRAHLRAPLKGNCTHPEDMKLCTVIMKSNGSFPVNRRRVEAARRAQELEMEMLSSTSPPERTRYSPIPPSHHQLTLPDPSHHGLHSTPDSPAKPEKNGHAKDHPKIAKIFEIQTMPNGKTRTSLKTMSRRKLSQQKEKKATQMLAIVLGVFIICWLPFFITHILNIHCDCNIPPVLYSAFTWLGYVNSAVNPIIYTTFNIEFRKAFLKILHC", "test": "HTS Assay for Allosteric Antagonists of the Human D2 Dopamine Receptor: SAR in Primary Assay.", "conditions": "HEK293 T-REx D2 cells, calcium flux, dopamine EC80 antagonism; activity, negative = inhibition: at 41.8 µM (top of the series) unless noted", "description": "Dopamine receptors (DARs) are involved in the etiology and/or therapy of a number of neuropsychiatric and endocrine disorders. For instance, all receptor-based antiparkinsonian drugs work via stimulating the D2 DAR subtype whereas all FDA-approved antipsychotic agents are antagonists of this receptor. […] There are three different types of allosteric modulators that we are seeking, two of which will stimulate or augment receptor signaling, allosteric agonists and potentiators, while the third, allosteric antagonists, will attenuate receptor signaling. The present project is looking for compound antagonism after an EC80 addition of dopamine by tracking calcium flux in a […], inducible Hek293 Trex D2 cell line, which act through an allosteric site. NIH Chemical Genomics Center [NCGC] NIH Molecular Libraries Probe Centers Network [MLPCN] MLPCN Grant: NS064831 Assay Submitter (PI): David Sibley\nFreshly passaged cells are plated in 1536 well black, clear bottom plates at a density of 4000 cells/well in 3 ul of complete media containing 1x tetracycline inducer. After an overnight incubation at 30 deg C in 5% CO2, cells are loaded with 2 ul of the no wash Calcium Assay Kit (ABD Bioquest) and incubated at room temperature for 30 to 90 minutes. Agonist read: A 10 cycle (1 second/cycle) baseline measurement is taken and then the FDSS online 1536 pintool delivers 23 nl of compound library (as well as dopamine controls) to the plate. The plate is measured for kinetically at 1 cycle/sec for 180 seconds. Following the 180 second read, 1 ul of an EC80 (negative modulation assay) is delivered by an onboard pipette head. Measurements are taken kinetically for an additional 180 seconds."}
{"smiles": "CCN1C(=O)c2ccccc2S(=O)c2ccc(C(=O)NCc3ccc(SC)cc3)cc21", "note": "(stereo not given)", "Potency": "223 nM (active)"}
{"smiles": "CCN1C(=O)c2ccccc2S(=O)c2ccc(C(=O)NCc3ccccc3)cc21", "note": "(stereo not given)", "Potency": "705 nM (active)"}
{"smiles": "CCN1C(=O)c2ccccc2S(=O)c2ccc(C(=O)NCc3ccc(C(C)(C)C)cc3)cc21", "note": "(stereo not given)", "Potency": "353 nM (active)"}
{"smiles": "CCN1C(=O)c2ccccc2[S@](=O)c2ccc(C(=O)NCc3ccc(OC)cc3)cc21", "Potency": "8870 nM (active)"}
{"smiles": "COc1ccc(CNC(=O)c2ccc3c(c2)NC(=O)c2ccccc2S3=O)cc1", "note": "(stereo not given)", "Potency": "141 nM (active)"}
{"smiles": "CN1C(=O)c2ccccc2[S@](=O)c2ccc(C(=O)NCCc3cccs3)cc21", "Potency": "280 nM (active)"}
{"smiles": "CCN1C(=O)c2ccccc2S(=O)c2ccc(C(=O)Nc3ccc(OC)cc3)cc21", "note": "(stereo not given)", "Potency": "887 nM (active)"}
{"smiles": "CN1C(=O)c2ccccc2S(=O)c2ccc(C(=O)NCCN3CCCC3)cc21", "note": "(stereo not given)", "Potency": "280 nM (active)"}
{"smiles": "CCN1C(=O)c2ccccc2[S@](=O)c2ccc(C(=O)NCc3ccc(F)cc3)cc21", "Potency": "353 nM (active)"}
{"smiles": "CN1C(=O)c2ccccc2[S@](=O)c2ccc(C(=O)NCc3cccnc3)cc21", "Potency": "177 nM (active)"}
{"smiles": "CN1C(=O)c2ccccc2S(=O)c2ccc(C(=O)NCCc3cccs3)cc21", "note": "(stereo not given)", "Potency": "88.7 nM (active)"}
{"smiles": "CCN1C(=O)c2ccccc2[S@@](=O)c2ccc(C(=O)NCc3ccc(OC)cc3)cc21", "activity, negative = inhibition": "-112%"}
{"smiles": "CN1C(=O)c2ccccc2S(=O)c2ccc(C(=O)NCc3ccccc3)cc21", "note": "(stereo not given)", "Potency": "560 nM (active)"}
{"smiles": "CN1C(=O)c2ccccc2[S@](=O)c2ccc(C(=O)NCCN3CCCC3)cc21", "Potency": "4450 nM (active)"}
{"smiles": "CCN1C(=O)c2ccccc2S(=O)c2ccc(C(=O)NCc3ccc(C(F)(F)F)cc3)cc21", "note": "(stereo not given)", "Potency": "141 nM (active)"}
{"smiles": "CCN1C(=O)c2ccccc2S(=O)c2ccc(C(=O)NCc3ccc(C)cc3)cc21", "note": "(stereo not given)", "activity, negative = inhibition": "5.87% [at 4.65 µM]"}
{"smiles": "CN1C(=O)c2ccccc2S(=O)c2ccc(C(=O)NCCN3CCCCC3)cc21", "note": "(stereo not given)", "Potency": "112 nM (active)"}
{"smiles": "COc1ccc(CNC(=O)c2cccc(N3C(=O)c4ccccc4C3=O)c2)cc1", "activity, negative = inhibition": "-114%"}
{"smiles": "CN(C)CCCNC(=O)c1ccc2c(c1)N(C)C(=O)c1ccccc1S2=O", "note": "(stereo not given)", "activity, negative = inhibition": "-85.7% [at 4.65 µM] (active)"}
{"smiles": "CN1C(=O)c2ccccc2S(=O)c2ccc(C(=O)NCc3ccc(Cl)cc3)cc21", "note": "(stereo not given)", "Potency": "353 nM (active)"}
{"smiles": "CN1C(=O)c2ccccc2[S@](=O)c2ccc(C(=O)NCc3ccc(Br)cc3)cc21", "Potency": "70.5 nM (active)"}
{"smiles": "CCN1C(=O)c2ccccc2S(=O)c2ccc(C(=O)OCc3ccc(OC)cc3)cc21", "note": "(stereo not given)", "Potency": "inactive"}
{"smiles": "CN1C(=O)c2ccccc2S(=O)c2ccc(C(=O)Nc3ccccc3)cc21", "note": "(stereo not given)", "Potency": "280 nM (active)"}
{"smiles": "CCN1C(=O)c2ccccc2S(=O)c2ccc(C(=O)NCc3cc(OC)c(OC)c(OC)c3)cc21", "note": "(stereo not given)", "activity, negative = inhibition": "23.4%"}
{"smiles": "CCN1C(=O)c2ccccc2S(=O)c2ccc(NC(=O)Cc3ccc(OC)cc3)cc21", "note": "(stereo not given)", "Potency": "705 nM (active)"}
{"smiles": "CCN1C(=O)c2ccccc2S(=O)c2ccc(C(=O)NCc3ccc(OC)cc3)cc21", "note": "(stereo not given)", "Potency": "88.7 nM (active)"}
{"smiles": "CN1C(=O)c2ccccc2S(=O)c2ccc(C(=O)NCc3cccc(Cl)c3)cc21", "note": "(stereo not given)", "Potency": "280 nM (active)"}
{"smiles": "CCN1C(=O)c2ccccc2[S@](=O)c2ccc(C(=O)N[C@H](C)c3ccc4ccccc4c3)cc21", "Potency": "70.5 nM (active)"}
{"smiles": "CN1C(=O)c2ccccc2S(=O)c2ccc(C(=O)NCc3ccc(Br)cc3)cc21", "note": "(stereo not given)", "Potency": "70.5 nM (active)"}
{"smiles": "CCN1C(=O)c2ccccc2S(=O)c2ccc(NC(=O)Cc3ccc(F)cc3)cc21", "note": "(stereo not given)", "Potency": "223 nM (active)"}
{"smiles": "CN1C(=O)c2ccccc2S(=O)c2ccc(C(=O)NCc3cccnc3)cc21", "note": "(stereo not given)", "activity, negative = inhibition": "-114% [at 4.65 µM] (active)"}
{"smiles": "CCN1C(=O)c2ccccc2S(=O)c2ccc(C(=O)NCc3ccc(F)cc3)cc21", "note": "(stereo not given)", "Potency": "705 nM (active)"}
{"smiles": "CCN1C(=O)c2ccccc2S(=O)c2ccc(C(=O)NCc3ccc4c(c3)OCO4)cc21", "note": "(stereo not given)", "Potency": "112 nM (active)"}
{"smiles": "CN1C(=O)c2ccccc2[S@](=O)c2ccc(C(=O)NCc3ccc(Cl)cc3)cc21", "Potency": "445 nM (active)"}
{"smiles": "COc1ccc(CNC(=O)c2ccc3c(c2)N(Cc2ccccc2)C(=O)c2ccccc2S3=O)cc1", "note": "(stereo not given)", "Potency": "88.7 nM (active)"}
{"smiles": "CCN1C(=O)c2ccccc2Sc2ccc(C(=O)NCc3ccc(OC)cc3)cc21", "Potency": "887 nM (active)"}
{"smiles": "CCN1C(=O)c2ccccc2S(=O)c2ccc(C(=O)N(C)Cc3ccc(OC)cc3)cc21", "note": "(stereo not given)", "activity, negative = inhibition": "-112% [at 4.65 µM]"}
{"smiles": "CN1C(=O)c2ccccc2S(=O)c2ccc(C(=O)NCc3ccccn3)cc21", "note": "(stereo not given)", "Potency": "223 nM (active)"}
{"smiles": "COc1ccc(CNC(=O)c2ccc3c(c2)N(C)C(=O)c2ccccc2S3=O)cc1", "note": "(stereo not given)", "Potency": "112 nM (active)"}
{"smiles": "CN1C(=O)c2ccccc2[S@@](=O)c2ccc(C(=O)NCCc3cccs3)cc21", "Potency": "88.7 nM (active)"}
